About 83,000 compounds went through this panel and 20% of them were active in at least one assay; those are over-represented in the sample as a whole.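 Single-concentration screen, 48 h exposure, 96-well plates. Endpoint: percent growth. Below 10 = active.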 Active and inactive are the calls of the source.
Columns and labels:
Assay in all cases: NCI-60 one-dose screen, 48 h (100 = growth as untreated, 0 = no growth, -100 = all killed)
Conditions in all cases: 10 µM unless noted
[1] = tested on: SK-MEL-2 melanoma
[2] = tested on: EKVX NSCLC
[3] = tested on: SN12C renal
[4] = tested on: UO-31 renal
[5] = tested on: TK-10 renal
[6] = tested on: ACHN renal
[7] = tested on: A498 renal
[8] = tested on: CCRF-CEM leukemia
[9] = tested on: MOLT-4 leukemia
[10] = tested on: SR leukemia
[11] = tested on: RPMI-8226 leukemia
[12] = tested on: OVCAR-8 ovarian
[13] = tested on: OVCAR-5 ovarian
[14] = tested on: OVCAR-4 ovarian
[15] = tested on: SK-OV-3 ovarian
[16] = tested on: IGROV1 ovarian
[17] = tested on: OVCAR-3 ovarian
[18] = tested on: HS 578T breast
[19] = tested on: NCI/ADR-RES ovarian

Measured: growth

S=c1[nH]nc(Cn2c3ccccc3c3ccncc32)o1
inactive: [1] 96.6% | [2] 106% | [3] 102% | [4] 97.3% | [5] 102% | [6] 98.3% | [7] 97.3% | [8] 84.6% | [9] 93.8% | [10] 99.9% | [11] 97.3% | [12] 94.2% | [13] 102% | [14] 96.7% | [15] 94.5% | [16] 103% | [17] 97.8% | [18] 106% | [19] 102%

COc1ccc(/C(=C/c2cc(OC)c(OC)c(OC)c2)[N+](=O)[O-])cc1
inactive: [2] 27.9% | [7] 87.4% | [12] 13.4% | [13] 98.6% | [14] 37.3% | [15] 91% | [18] 97.9% | [19] 33.8%
active: [1] -13.2% | [3] 5.64% | [4] -69.1% | [5] -1.67% | [6] -74% | [8] -7.93% | [9] 0.326% | [10] -11.2% | [11] -18.6% | [16] -4.79% | [17] -54.3%

COc1ccc(N)c(S)c1
inactive: [1] 108% | [2] 91.7% | [3] 94.4% | [4] 78.9% | [5] 105% | [6] 98.2% | [7] 112% | [8] 98.2% | [9] 91% | [10] 103% | [11] 95.9% | [12] 90.6% | [13] 104% | [14] 96% | [15] 85% | [16] 94.9% | [17] 110% | [18] 102% | [19] 98.4%

CCCCCn1ncc(-c2c(O)c(O)cc3c(O)c(-c4c(C)cc5c(-c6cnn(CCCCC)n6)c(O)c(O)cc5c4O)c(C)cc23)n1
active: [1] 3.71% | [2] 9.87% | [4] -49.5% | [6] 6.56% | [8] 1.09% | [9] 6.44% | [10] -29.1% | [11] 0.346% | [12] 8.04% | [15] -0.985% | [17] 8.42% | [19] 2.37%
inactive: [3] 18.6% | [5] 10.2% | [7] 53% | [13] 32.3% | [14] 34.6% | [16] 13.2% | [18] 31%

OCc1cnccc1NC12CC3CC(CC(C3)C1)C2
inactive: [1] 95.1% | [2] 103% | [3] 105% | [4] 90.1% | [5] 99.1% | [6] 101% | [7] 94.7% | [8] 95.9% | [9] 88.8% | [10] 98.9% | [11] 96.8% | [12] 93.8% | [13] 107% | [14] 101% | [15] 100% | [16] 102% | [17] 103% | [18] 103% | [19] 98.8%

COc1ccc(-c2c(NC(=O)Nc3ccc(Cl)c(C(F)(F)F)c3)cnn2-c2ccc(S(N)(=O)=O)cc2)cc1
inactive: [2] 61.6% | [3] 51.4% | [4] 50.9% | [5] 30.9% | [6] 57.5% | [7] 26.8% | [11] 19.9% | [12] 28.5% | [13] 60.6% | [14] 32.8% | [15] 68.4% | [16] 33.1% | [17] 25.4% | [18] 49.6% | [19] 89.9%
active: [1] -4.24% | [8] 8.88% | [9] 1.8% | [10] 7.38%

COc1ccc(-c2cc(-c3nnc(SC/C(=N\O)c4ccccc4)n3-c3ccccc3)c3ccccc3n2)cc1
inactive: [1] 95.2% | [2] 103% | [3] 105% | [4] 75.3% | [5] 123% | [6] 106% | [7] 109% | [8] 103% | [9] 98.4% | [10] 86.8% | [11] 97.9% | [12] 98.7% | [13] 119% | [14] 113% | [15] 79.4% | [16] 105% | [17] 107% | [18] 98.4% | [19] 104%

COc1ccccc1S(=O)(=O)Nc1ccc2c3c(cc(-c4cnn(C)c4)nc13)C(=O)N2C
active: [11] -4.77%
inactive: [1] 46.9% | [2] 40.2% | [3] 52.2% | [4] 23.7% | [5] 13% | [6] 37.5% | [7] 26.8% | [8] 55.5% | [9] 44.7% | [10] 46.1% | [12] 47.1% | [13] 54.1% | [14] 51% | [15] 14.8% | [16] 18.4% | [17] 34.1% | [18] 23.8% | [19] 35.9%

Fc1cccc(F)c1C#Cc1ccc2cccnc2c1
inactive: [1] 84.4% | [2] 68.6% | [3] 88.3% | [4] 53.5% | [5] 88.4% | [6] 88.5% | [7] 99.7% | [8] 83.7% | [9] 71.6% | [10] 75.4% | [11] 70.2% | [12] 87.3% | [13] 136% | [14] 75.1% | [15] 95.7% | [16] 56.3% | [17] 83.5% | [18] 91.6% | [19] 90.8%

COc1cc2ncnc(Oc3ccc(NC(=O)Nc4ccc(C5(C#N)CCCC5)cc4)c4ccccc34)c2cc1OC
inactive: [1] 80.9% | [2] 57.7% | [3] 21.3% | [4] 55.8% | [5] 24.1% | [6] 29.3% | [7] 82.4% | [8] 77.5% | [9] 60.9% | [10] 70.3% | [11] 58.8% | [13] 81% | [15] 40.7% | [16] 40% | [17] 52% | [18] 29.6% | [19] 72.2%
active: [12] 0.585% | [14] -1.26%

CN(C)c1ccc2cc(-c3nc4ccccc4s3)c(N)nc2c1
inactive: [1] 51.5% | [2] 67.7% | [3] 48.5% | [4] 51.8% | [5] 111% | [6] 102% | [7] 38.2% | [9] 22.4% | [10] 20.9% | [11] 10.6% | [12] 67.8% | [13] 121% | [14] 78.3% | [15] 50.9% | [16] 63.6% | [17] 11.9% | [18] 91.9% | [19] 34.3%
active: [8] 6.43%

Cc1cccc[n+]1CCC[n+]1ccccc1C
inactive: [1] 100% | [2] 94.6% | [3] 101% | [4] 99% | [5] 88% | [6] 109% | [7] 109% | [8] 99.6% | [9] 86.1% | [10] 96.2% | [11] 98.8% | [12] 105% | [13] 109% | [14] 110% | [15] 76.1% | [16] 107% | [17] 112% | [18] 109% | [19] 106%

COc1ccc(C(=O)Cn2cnc3c(Nc4cc(C(=O)Nc5ccc(N6CCN(CCO)CC6)cc5)ccc4C)ncnc32)cc1
inactive: [1] 100% | [2] 99% | [3] 104% | [4] 87.6% | [5] 102% | [6] 103% | [7] 111% | [8] 105% | [9] 90% | [10] 83.7% | [11] 96.7% | [12] 104% | [13] 104% | [14] 106% | [15] 99.2% | [16] 110% | [17] 100% | [18] 97.7% | [19] 104%

N#CC1=C(N)Oc2c(ccc3ccccc23)C1c1cc(=O)oc2ccc(Cl)cc12 (centres undefined)
inactive: [1] 43.6% | [2] 44.5% | [3] 47.5% | [4] 50.9% | [5] 71.4% | [6] 50.8% | [7] 23.4% | [8] 18.6% | [9] 20.8% | [10] 22.9% | [11] 30.7% | [12] 27.7% | [13] 51.6% | [14] 65.8% | [15] 16.9% | [16] 39.8% | [18] 47.5% | [19] 12.2%
active: [17] -9.67%

Cc1ccc2c(C3C(C#N)=C(N)Oc4cc5ccccc5cc43)cc(=O)oc2c1 (centres undefined)
inactive: [1] 27.8% | [2] 40% | [3] 46.3% | [4] 47.3% | [5] 47.6% | [6] 50.6% | [7] 30.8% | [8] 13% | [9] 20.8% | [10] 16.9% | [11] 21.9% | [12] 24.5% | [13] 49.7% | [14] 67.6% | [15] 28.3% | [16] 39.7% | [18] 51.6% | [19] 11.8%
active: [17] -4.72%

CC(C)CCC[C@@H](C)[C@H]1CC[C@H]2[C@@H]3CC=C4N(c5ccccc5)C(=O)CC[C@]4(C)[C@H]3CC[C@]12C
inactive: [1] 101% | [2] 96.7% | [3] 86.2% | [4] 91.7% | [5] 97.4% | [6] 105% | [7] 118% | [8] 92.2% | [9] 79.9% | [10] 92.4% | [11] 97.8% | [12] 109% | [13] 102% | [14] 103% | [15] 103% | [16] 99.1% | [17] 92.1% | [18] 109% | [19] 98.9%
